Bioassay records from PubChem BioAssay.
Autofluor counter: compound fluorescence in toxin protease inhibitor counterscreen; compound autofluorescence counterscreen, microsphere flow cytometry; active compounds read high; fluorescence intensity (concentration not given with the values); 360,000 compounds, 3.1% hits; AID 624483; in the data active = fluorescence intensity above about 16000; inconclusive = no clear call, values can overlap the other calls
Anthrax LF prot: Bacillus anthracis LF protease inhibitors, primary screen, biochemical, multiplex microsphere, MLPCN library; inhibition, % at 10 µM; AID 588501, 2011; multiplex microsphere protease cleavage assay; 360,000 compounds, 0.12% hits; Lethal factor (Bacillus anthracis), P15917
Target sequence (P15917 whole entry, looked up): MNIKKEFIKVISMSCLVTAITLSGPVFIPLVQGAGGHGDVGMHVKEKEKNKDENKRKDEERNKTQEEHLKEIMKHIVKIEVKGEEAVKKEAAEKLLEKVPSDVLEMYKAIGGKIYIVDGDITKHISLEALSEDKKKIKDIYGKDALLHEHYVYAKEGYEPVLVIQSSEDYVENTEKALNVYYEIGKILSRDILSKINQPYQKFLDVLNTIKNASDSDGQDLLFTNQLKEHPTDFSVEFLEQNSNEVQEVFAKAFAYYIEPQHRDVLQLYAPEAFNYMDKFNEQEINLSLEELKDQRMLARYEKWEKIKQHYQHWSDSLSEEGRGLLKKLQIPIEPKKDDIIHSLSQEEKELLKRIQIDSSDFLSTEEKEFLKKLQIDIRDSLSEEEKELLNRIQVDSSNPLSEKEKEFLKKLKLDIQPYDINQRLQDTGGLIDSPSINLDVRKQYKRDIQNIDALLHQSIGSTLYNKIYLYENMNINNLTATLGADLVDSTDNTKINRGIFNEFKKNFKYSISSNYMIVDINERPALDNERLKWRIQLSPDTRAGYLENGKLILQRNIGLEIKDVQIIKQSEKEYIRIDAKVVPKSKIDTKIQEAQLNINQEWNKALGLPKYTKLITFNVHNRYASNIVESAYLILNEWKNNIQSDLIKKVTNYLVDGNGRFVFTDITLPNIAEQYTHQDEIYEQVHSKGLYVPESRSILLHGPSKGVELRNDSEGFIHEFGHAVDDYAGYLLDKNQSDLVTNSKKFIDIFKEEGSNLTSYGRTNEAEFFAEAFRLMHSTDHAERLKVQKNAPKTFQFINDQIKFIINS
SARS 3CLpro inh: SARS-CoV 3CLpro protease inhibitors, primary screen, biochemical, quenched FRET; inhibition, % at 6 µM; AID 1706, 2009; recombinant SARS-CoV 3CLpro, quenched FRET peptide cleavage; Replicase polyprotein 1ab (Severe acute respiratory syndrome coronavirus), P0C6X7; 290,000 compounds, 0.14% hits; in the data active = inhibition above about 12%
BoNT A protease: BoNT/A light chain protease inhibitors, primary screen, biochemical, flow cytometry, MLPCN library | Botulinum neurotoxin type A light chain protease (Clostridium botulinum A str. ATCC 3502) | multiplex microsphere protease substrate cleavage | inhibition, % at 10 µM | 360,000 compounds, 0.17% hits
BJeLR lethal: MLPCN primary cell-based screen for lethality selective to Ras in HRASV12 cells; BJeLR (HRASV12) viability, CellTiter-Glo ATP luminescence, 48 h; inhibition, % (concentration not given with the values); 300,000 compounds, 0.17% hits; in the data active = inhibition above about 50%; inconclusive = no clear call, values can overlap the other calls
BoNT F protease: BoNT/F light chain protease inhibitors, primary screen, biochemical, flow cytometry, MLPCN library; 360,000 compounds, 0.22% hits; AID 588497, 2011; Botulinum neurotoxin type F light chain protease (Clostridium botulinum); inhibition, % at 10 µM; Multiplex microsphere protease cleavage assay; in the data active = inhibition above about 35%, passing the limit was not always enough; inconclusive = no clear call, values can overlap the other calls
Each line names hits and unclear results; the compound was inactive in the other large screens; ! = not active in a repeat. Most compounds without a hit are left out; they make up all but 3.6% or so of the library. Rule as the data show it, unless noted: active = inhibition above about 30%; inconclusive = no clear call, values can overlap the other calls; inactive = below that.

COC(=O)c1ccc(NC(=O)c2ccccc2SC)cc1	Autofluor counter 16827
Cc1cc(C)n2nc(S(=O)(=O)N(C)Cc3ccccc3)nc2n1	Autofluor counter 19864, BoNT A protease inconclusive
Cc1ccccc1Cc1c(C)nc2c(C(=O)NCc3ccc4c(c3)OCO4)cnn2c1C	Autofluor counter 16548
Cc1cccc(N=c2c([N+](=O)[O-])nn(-c3ccc(Cl)cc3)n2O)c1	none
O=C(NC1CCS(=O)(=O)C1)Oc1ccccc1 (configuration not stated)	none
CS(=O)(=O)NCCCNc1ccc(Cl)cc1[N+](=O)[O-]	Autofluor counter 22714
O=C(Nc1ccn(Cc2ccccc2F)n1)c1ccc(COc2ccc(Br)cc2)cc1	Autofluor counter 24596, BoNT A protease inconclusive
Cc1ccccc1NS(=O)(=O)c1cc(C(=O)NCc2ccco2)ccc1C	none
Cc1cccc(NC(=O)CNC(=O)c2ccc(-n3cncn3)c([N+](=O)[O-])c2)c1C	none (no result: SARS 3CLpro inh)
Cc1ccc(OCc2nnc(SCC(=O)Nc3cc(C)on3)n2C)cc1	Autofluor counter 21396
Nc1ccccc1C(=O)N/N=C1\C2CN3CCN(C2)CC1(c1ccccc1)C3	none
C[C@@H]1CN([C@H](C)CO)C(=O)CCCn2cc(nn2)CO[C@H]1CN(C)S(=O)(=O)c1ccccc1F	none (no result: SARS 3CLpro inh, BJeLR lethal)
O=C(Nc1cccc(-c2cn3cccnc3n2)c1)c1ccc2c(c1)OCO2	Autofluor counter 19449, BoNT A protease inconclusive
CCNC(=O)CN(c1ccc(CC)cc1)S(C)(=O)=O	Autofluor counter 23318, BoNT A protease inconclusive
CC1C/C(=N\NC(=S)NCc2ccccc2)CC(C)(C)C1 (configuration not stated)	Autofluor counter 22911, BoNT A protease inconclusive
COc1ccc(CCC(=O)NNC(=O)Nc2ccccc2Cl)cc1	none
Cc1ccc(CN2CCN(C(=O)C3CCC3)CC2)cc1	Autofluor counter 22954
CC(=O)Oc1ccc2c(c1)Oc1cc(OC(C)=O)ccc1C21OC(=O)c2ccccc21	Autofluor counter 17180 (no result: BJeLR lethal)
CC(=O)NCCCc1nc2ccccc2n1Cc1ccccc1C	Autofluor counter 24006, BoNT A protease inconclusive
Cc1ccc(-n2nnnc2-c2ccco2)cc1	none
COc1cccc(/C=N/n2c(N)nc3ccccc32)c1OC	none
CCOc1ccc(-c2cc(C(=O)N3CCN(c4ccccn4)CC3)c3ccccc3n2)cc1	Autofluor counter 22531
CCC(C)NC(=O)c1ccc(N2CC3CC(C2)c2cccc(=O)n2C3)c(NC(=O)c2c(F)cccc2F)c1 (configuration not stated)	none (no result: SARS 3CLpro inh, BJeLR lethal)
COc1cc(/C=C/[N+](=O)[O-])ccc1O	BJeLR lethal 72
COc1cccc(NC(=O)CN(C)C(=O)CCCc2nc3ccccc3c(=O)[nH]2)c1	none (no result: SARS 3CLpro inh, BJeLR lethal)
COc1ccccc1C(=O)COC(=O)Cc1c[nH]c2ccccc12	none (no result: SARS 3CLpro inh)
Cc1cc(Oc2ccccc2)nc(SCC(=O)Nc2ccc(Cl)cc2Cl)n1	Autofluor counter 18063, BoNT A protease inconclusive
CSc1nc(SCC(=O)NC(c2ccccc2)c2ccccc2)c2c3c(sc2n1)CN(C)CC3	Autofluor counter 16363
COC(=O)[C@@H](NC(=O)NCc1cccs1)C(C)C	Autofluor counter 18068
Cc1nnc(SCC(=O)N2CC(=O)Nc3ccccc32)n1Cc1ccccc1	none
C/C(CC(=O)NC1CCCCC1)=N\NC(=O)COc1ccc(C)cc1Br	none
COc1cc(C=NCC2OCCc3ccccc32)cc(OC)c1 (configuration not stated)	none
Clc1ccc2c(NCc3ccccc3)ccnc2c1	none
Cc1cc2nc3c(nc2cc1C)C1(C(=O)O)CCC3(C)C1(C)C (configuration not stated)	none
c1ccc(-n2c(-c3ccncc3)nnc2-c2ccco2)cc1	Autofluor counter 16681
CC(C)OC(=O)CSc1nnc(-c2ccc(C(C)(C)C)cc2)n1N	Autofluor counter inconclusive
COc1ccc(CNC(=O)CSc2nc3ccc(C)cc3[nH]2)cc1OC	none
CCn1nnc2c(=O)oc3ccccc3c21	none
Cc1nn(Cc2ccc(Cl)cc2)c(C)c1NC(=O)c1noc2c1CCCCC2	none
O=C1NC(=O)C2(Cc3ccccc3N3CCCC32)C(=O)N1c1ccc(Cl)cc1 (configuration not stated)	none (no result: Autofluor counter, Anthrax LF prot, BoNT A protease, BJeLR lethal, BoNT F protease)
CC(C)CN(C(=O)c1ccc2c(c1)OCCO2)c1c(N)n(Cc2ccccc2)c(=O)[nH]c1=O	none (no result: Autofluor counter, Anthrax LF prot, SARS 3CLpro inh, BoNT A protease, BoNT F protease)
O=C(Cn1nnc(-c2ccc(Cl)cc2)n1)NC(=O)NC1CCCC1	none (no result: SARS 3CLpro inh, BJeLR lethal)
CC(C)CCNC(=O)CN(Cc1ccc(F)cc1)C(=O)CCC(=O)Nc1ccccn1	none
COCCN1CSC(=S)N(Cc2ccco2)C1	Autofluor counter 21084
O=C(c1ccc(S(=O)(=O)N2CCC(c3nc4ccccc4s3)CC2)cc1)N1CCCCC1	none (no result: BJeLR lethal)
O=[N+]([O-])c1ccc(S(=O)(=O)N2CCN=C2SCc2ccc(F)cc2)cc1	none
CC(C)C(=O)Nc1cccc(C(=O)NCCc2ccc(S(N)(=O)=O)cc2)c1	Autofluor counter 20300, BoNT A protease inconclusive
COc1ccc(CN2C(=O)NC3(CCCCC3)C2=O)cc1F	Autofluor counter 22242, BoNT A protease inconclusive
COc1ccccc1-c1nnc2n1N=C(c1ccc(O)c(O)c1)CS2	none
Cn1c(-c2cc3ccc(OC(=O)C(C)(C)C)cc3oc2=O)nc2ccccc21	Autofluor counter 16715
COc1ccc(CNC(C)(C)C)cc1Cl	Autofluor counter 16540
COc1ccc(NC(=O)C2(C)CCN2C(=O)CC2CCCC2)cc1OC (configuration not stated)	none (no result: SARS 3CLpro inh, BJeLR lethal)
CN1CCN(S(=O)(=O)c2ccc(-c3ccccc3)cc2)CC1	Autofluor counter 22073
Cc1nn(CC(=O)Nc2ccc3c(c2)nc(CCN2CCCCC2)n3C)c(=O)c2ccccc12	Autofluor counter 20530
Cc1ccc(-n2c(=O)c(C#N)cc3c(=O)n4ccccc4nc32)cc1	none
COc1ccc(NC(=O)CSc2nc3ccccc3c(=O)n2CCC(=O)N2CCCCC2)cc1	Autofluor counter 21679
CCOC(=O)c1oc2cccc(O)c2c1CN(Cc1ccccc1)C(C)=O	Autofluor counter 20279, BoNT A protease inconclusive
O=C(NCCCO)C12CC3CC(CC(C3)C1)C2	none
CCOC(=O)COc1c(Cl)cc(C2NC(=S)NC(c3ccccc3)=C2C(C)=O)cc1OC (configuration not stated)	none
O=C(CCS(=O)(=O)Cc1ccc(Cl)cc1)NCCCN1CCOCC1	Autofluor counter 23981
CCOc1ccc(N(CC)S(=O)(=O)c2ccc3c(c2)oc(=O)n3C)cc1	Autofluor counter 17539
CCC(=O)N1CCN(c2ccc(Cl)cc2NC(=O)c2ccc3c(c2)OCCO3)CC1	none
